Test results taken from PubChem BioAssay (NCI).
Compounds without any hit were thinned out: in the full panel of roughly 83,000, 20% have a hit.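 Results are percent growth after 48 hours of single-concentration exposure. 100 means growth as in untreated cells, lower positive values show inhibition; negative values down to -100 show cell death.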 Values without a mark were called inactive. Calls of active or inactive are those of the source. Rule for the calls: active = growth percent below 10; inactive = the rest.

Experiments:
Assay in all cases: NCI-60 one-dose screen, 48 h (100 = growth as untreated, 0 = no growth, -100 = all killed)
Settings in all cases: 10 µM unless noted
[1] = system: HCT-15 colon
[2] = system: HT29 colon
[3] = system: SNB-75 CNS
[4] = system: SNB-19 CNS
[5] = system: U251 CNS
[6] = system: PC-3 prostate
[7] = system: SK-MEL-5 melanoma
[8] = system: UACC-62 melanoma
[9] = system: LOX IMVI melanoma
[10] = system: SK-MEL-28 melanoma

Row | SMILES | growth [1] | growth [2] | growth [3] | growth [4] | growth [5] | growth [6] | growth [7] | growth [8] | growth [9] | growth [10]
1 | Cc1cc(C)c(-c2c(N)cc(Br)cc2Br)c(N)c1 | 46.5% | 48.7% | 22.9% | 63.4% | 37.4% | 63.3% | 29.3% | 58% | 32.8% | 51.1%
2 | COc1ccc(OC)c(/C=C/C(=O)N/N=C/c2ccc(Cl)cc2)c1 | 29.4% | 6.49% (active) | 44% | 22.6% | 18.4% | 26.2% | 30.6% | 42.1% | 36.7% | 38.8%
3 | COc1ccc(NC2=C(Br)C(=O)C(C)=C(C)C2=O)cc1 | 91.6% | 117% | 72% | 85.2% | 88.3% | 73.1% | 92.3% | 84.4% | -35.6% (active) | 103%
4 | O=C1CSC(c2c(Cl)cccc2Cl)N1c1nc(Cl)cc(=O)[nH]1 (stereo not given) | 123% | 111% | 113% | 103% | 112% | 73.1% | 97% | 102% | 104% | 115%
5 | O=C1CN(CCN2CC(=O)N(Cc3ccccc3)C(=O)C2)CC(=O)N1Cc1ccccc1 | 113% | 108% | 88% | 107% | 100% | 93.9% | 100% | 103% | 96.3% | 107%
6 | COc1cc(OCc2cccc(-c3ccc(C(O)c4nccs4)cc3)c2C)cc(OC)c1CNCCNC(C)=O (stereo not given) | 97.7% | 92.9% | 85% | 94.9% | 91.1% | 90.2% | 91.8% | 90% | 94.8% | 94.8%
7 | COc1c(N2CC3CCCN(C(C)=O)C3C2)c(F)cc2c(=O)c(C(=O)N[C@H]3C(O)[C@@H](O)C(CO)O[C@H]3O)cn(C3CC3)c12 (stereo not given in full) | 98.5% | 105% | 100% | 99.4% | 102% | 108% | 101% | 101% | 87.1% | 112%
8 | O=C(O)c1cn(C2CC2)c2cc(N3CCN(C(=O)Nc4nc(-c5ccc(Cl)cc5)cs4)CC3)c(F)cc2c1=O | 7.05% (active) | 5.06% (active) | 9.36% (active) | 23.9% | 10.8% | -2.99% (active) | -60.3% (active) | -4.17% (active) | -66.8% (active) | 39.4%
9 | CCOC(=O)c1c(C)nc2c(c1N)CC(=O)N2Cc1ccc(F)cc1 | 95.9% | 90% | 95% | 97.1% | 91.2% | 80% | 92.9% | 90.1% | 93.5% | 111%
10 | CCc1ccc(Oc2c(-c3ccc(OCCc4cccc(C(F)(F)F)c4)cc3O)n[nH]c2C(F)(F)F)cc1 | 23.8% | 86.1% | 63.3% | 39.8% | 12.1% | 46.1% | 42% | 18.6% | 17.6% | 44.3%
11 | Oc1ccc(-c2nc3ccc4[nH]ncc4c3c3c2CCCC3)c2cccnc12 | 4.75% (active) | 12.1% | -23.1% (active) | 13.7% | -4.46% (active) | 7.83% (active) | -4.91% (active) | -11.5% (active) | 3.42% (active) | 13.3%
12 | COc1ccc2c(c1)c(-c1ccc(-c3cn(C)c4ccc(OC)cc34)o1)cn2C | 56.2% | 72.7% | 71.4% | 33.3% | 15% | 3% (active) | -2.83% (active) | 12.4% | 53.2% | 83.6%
13 | O=C(Cc1ccc2c(c1)OCCO2)Nc1nc2ccc(F)cc2s1 | 77.2% | 105% | 84.5% | 116% | 103% | 93.2% | 91.1% | 102% | 93.8% | 111%
14 | Cc1cccc2c3c(sc12)C(c1ccc(Cl)cc1)C(C#N)=C(N)O3 (stereo not given) | 10.3% | 6.24% (active) | 4.24% (active) | 27.6% | 27.2% | 16.2% | 27.1% | 17.6% | 18.4% | 58.6%
15 | O=[N+]([O-])c1ccc(Oc2nc(Nc3ccc(O[C@H]4CO[C@H]5[C@@H]4OC[C@@H]5O)c(Cl)c3)ncc2F)c(Cl)c1 | 26.2% | 24.8% | -2.13% (active) | 56.6% | 23.6% | 34% | -90.9% (active) | -8.64% (active) | 16.7% | 32.3%
16 | CC(=O)Oc1ccccc1C(=O)N=C1[Se]CCCN1C(=O)c1ccccc1OC(C)=O | 21.5% | 95.5% | -28.9% (active) | -55.1% (active) | 23.4% | 19.6% | 74.8% | 73.6% | -64.1% (active) | 18.5%
17 | CNC(=O)c1[nH]cc(-c2ccccc2)c1-c1cc(OC)c2c(c1OC)OCO2 | 104% | 91.5% | 70.9% | 90.6% | 96% | 98.3% | 105% | 90.8% | 98.5% | 108%
18 | CN(C)c1ccc(/C=N\Nc2cc(=O)[nH]c3ccc(Cl)cc23)cc1 | 99.3% | 96% | 78.4% | 96.9% | 99.8% | 86.4% | 98.3% | 82.1% | 99% | 114%
19 | CC(=O)c1ccc(Nc2nc(C(C)=O)c(C)s2)cc1 | 97.4% | 100% | 73.6% | 97.5% | 100% | 95.3% | 99.9% | 96.1% | 99.9% | 103%
20 | CCc1nnc(NC(=O)c2nnn(-c3ccccc3)c2-c2ccco2)s1 | 51.5% | 109% | 89.6% | 93.9% | 84% | 64.7% | 83.2% | 86.5% | 89% | 95.1%
21 | CN1C(=O)CNC(=O)[C@H](NC(=O)c2nc3ccccc3cc2O)CSSC[C@H]1C(=O)NCCc1nc2ccccc2cc1O | 99.7% | 17.6% | 129% | 87% | 71.4% | 55.7% | 38% | 34.9% | -11.5% (active) | 62.8%
22 | CCCCCCNC(=O)Oc1ccc(/C(=C(\C)c2ccc(OC)cc2)c2ccc(OCCN3CCCCC3)cc2)cc1 | 2.35% (active) | 4.52% (active) | 69.4% | 83.9% | 54.4% | 54.1% | 57.6% | 39.2% | 24.5% | 25.2%
23 | Cc1cccc(NC2=C(Cl)C(=O)c3nc(C)ccc3C2=O)c1 | -54.8% (active) | 115% | -64.9% (active) | 23.7% | 32.8% | 24.6% | -93% (active) | -67% (active) | -54.6% (active) | -54.5% (active)
24 | CN1CCN(c2ccc(-c3ccc4ncc(C#N)c(Nc5ccc(F)c(Cl)c5)c4c3)cn2)CC1 | 13.4% | 36.6% | 64.1% | 74.7% | 57% | 58.5% | 82.9% | 86% | 68.8% | 70.3%
25 | CCOC(=O)c1cn2ncnc(Oc3ccc(NC(=O)NCCN(C)C)c(Cl)c3)c2c1C | 23.2% | 7.1% (active) | 99.1% | 82.8% | 70% | 68.6% | 60.9% | 21.7% | 10.3% | 37.6%
26 | Nc1ccccc1-c1cc2c(c3c1[nH]c1ccccc13)CCCCC2 | 86.9% | 88% | 105% | 104% | 103% | 92.1% | 93.8% | 95.4% | 86.7% | 107%
27 | COc1cc(C(=O)c2cc(C)c3[nH]c4ccc(C)cc4c3c2C)cc(OC)c1OC | 8.81% (active) | 10.6% | 39.7% | 52.2% | 19.2% | 23.4% | -42.3% (active) | 62.7% | 10.9% | 57.1%
